Assay outcomes (PubChem)
The list is not random: actives were taken first. Their share in the collection is about 4.8%.
DAX1 inh-1 = inhibitors of human orphan nuclear receptor DAX1 (NR0B1). HEK293 Gal4-DAX1 luciferase reporter, luminescence. AID 504766. P51843. 0.99% of 340,000 active. inhibition, % at 6.75 µM;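 active = inhibition above the mean over all tested compounds plus 3 SD, cut at about 4.2% in these data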;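 also: inhibition shows as a rise in luminescence from relieved DAX1 repression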
Target sequence (P51843 207-470 limits assumed): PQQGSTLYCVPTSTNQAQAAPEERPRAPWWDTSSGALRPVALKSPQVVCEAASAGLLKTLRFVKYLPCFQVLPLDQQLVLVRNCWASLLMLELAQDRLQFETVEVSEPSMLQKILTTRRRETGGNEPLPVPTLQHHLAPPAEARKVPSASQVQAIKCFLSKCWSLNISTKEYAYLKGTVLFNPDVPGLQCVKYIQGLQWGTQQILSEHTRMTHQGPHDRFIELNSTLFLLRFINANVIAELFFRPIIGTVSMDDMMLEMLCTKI
ssDAF-12 act = activators of S. stercoralis DAF-12 nuclear receptor | HEK293 ssDAF-12/GRIP1 lit1-tk-luc reporter, luminescence; % of 3 µM dafachronic acid response | 1% of 370,000 active | activation, % at 6.8 µM;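 active = activation above the mean over all tested compounds plus 3 SD, cut at about 0.9% in these data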
DAX1 inh-2 = inhibitors of DAX1 repression of SF-1 activated StAR promoter; AID 652010; HEK293T StAR-luciferase reporter, SF-1/DAX-1 repression relief; inhibition, % at 6.8 µM; 1.1% of 370,000 active;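 active = inhibition above the mean over all tested compounds plus 3 SD, cut at about 3.6% in these data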;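 also: higher inhibition means more luminescence from relief of DAX-1 repression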
hgDAF12 agonist = activates the H. glycines DAF-12 receptor ligand-binding domain; HEK293 GAL4-hgDAF12 UAS-luciferase reporter, agonist luminescence; normalized to butyrate control; activation, % at 6.8 µM; 1.8% of 370,000 active; AID 687014;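 active = activation above a cutoff set at the mean of all screened compounds plus 3 SD, cut at about 10% in these data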
hcDAF12 agonist = activators of H. contortus DAF-12 nuclear receptor | HEK293 hcDAF-12 lit1-tk-luc reporter, luminescence; 0% DMSO, 100% Δ7-dafachronic acid | activation, % at 6.8 µM | 1.4% of 370,000 active;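 active = activation above the mean of all tested compounds plus 3 SD, cut at about 5.5% in these data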
SMARCA2 activ = activators of SMARCA2 function | MG213 cells, MMTV-luciferase reporter, dexamethasone, overnight | activation, % at 9.1 µM | 1% of 370,000 active; in the data active = activation above about 7.8%
Large screens that a line does not name were inactive.

COCc1cc(C)nc(SCc2ccccc2Cl)c1C#N	none
COc1ccc(C(C)=O)cc1CN1C(=O)NC(CC(C)C)C1=O (stereo not given)	DAX1 inh-1 4.4
O=C1CCC[C@H]2C[C@H](NCc3ccc(F)cc3F)CC[C@]23CCCN13	none (no result: DAX1 inh-1, DAX1 inh-2, SMARCA2 activ)
Nc1nc(Cl)nc2c1ncn2[C@@H]1O[C@H](CO)[C@@H](O)[C@@H]1F	none (no result: DAX1 inh-1)
Nc1nc(SCn2nnc3ccccc3c2=O)n[nH]1	DAX1 inh-1 6.8
Cc1cccc(NC(=O)NCc2ccc3c(c2)OCO3)c1	DAX1 inh-2 4.4
Cc1ccc(C)c(NC(=O)CNC(=O)N2CC(=O)Nc3ccccc32)c1	none
CCOC(=O)[C@]12CCCCC/C=C\1N(CCc1ccc(Cl)cc1)C(=O)[C@H]2CC(=O)NCCc1ccccc1OC	none (no result: DAX1 inh-1)
O=C(Nc1ccccc1)OCCN1CCCC12CCC(c1ccccc1)CC2 (stereo not given)	none (no result: DAX1 inh-1, DAX1 inh-2, SMARCA2 activ)
O=C(N/N=C/c1ccc(OCC(=O)N2CCCCC2)cc1)c1ccccc1O	ssDAF-12 act 1.7
CCCc1nc2ccc(Cl)cn2c1Cc1ccsc1	ssDAF-12 act 1.0 (no result: DAX1 inh-1)
O=C(Nc1cccc(C(F)(F)F)c1)C(Sc1ncnc2ccccc12)c1ccccc1 (stereo not given)	none
Cc1ccnc(NC(=O)c2ccc3c(c2)C(=O)N(CC(C)C)C3=O)c1	DAX1 inh-2 3.7
NC(=O)CSc1nnc(Cn2cnc3ccccc32)o1	DAX1 inh-1 4.2
O=C(C1CCN(S(=O)(=O)c2ccc3[nH]c(=O)oc3c2)CC1)N1CCCC1	none (no result: DAX1 inh-1)
CN(C)C(CNS(=O)(=O)c1cc([N+](=O)[O-])ccc1Cl)c1ccco1 (stereo not given)	SMARCA2 activ 7.8
CC1=CC2C3C(=O)N(c4ccccc4)C(=O)C3C1C(=O)C2(O)C(C)C (stereo not given)	none (no result: DAX1 inh-1)
COC[C@H]1CCCN1c1cccc2c1S(=O)(=O)N(C1CC1)CC[C@@H](C)O2	none (no result: DAX1 inh-1)
CCOC(=O)c1cccnc1SCc1cc(=O)n2ccccc2n1	ssDAF-12 act 2.1
O=C(Nc1ccccc1C(F)(F)F)O[C@@H]1CC[C@@]23CCCN2C(=O)CCC[C@H]3C1	none (no result: DAX1 inh-1, DAX1 inh-2, SMARCA2 activ)
CC(C)(C)C(=O)OCc1nc(-c2ccc(F)cc2)cs1	SMARCA2 activ 7.9
Cc1ccc(S(=O)(=O)N(C)c2ccc(C(=O)NCCc3ccccc3)cc2)cc1	ssDAF-12 act 0.9
O=[N+]([O-])c1ccc(C2=NN(c3ccccc3)C(c3ccco3)C2)cc1 (stereo not given)	DAX1 inh-1 6.4
CC(C)C[C@H]1CNC(=S)N1CC1CCN(CCC2CCCC2)CC1	none
COc1cccc(CSc2nnc(-c3ccco3)n2C)c1	DAX1 inh-1 5.2
CC1CCN(C(=O)COC(=O)c2ccc3ccccc3n2)CC1	none
O=C(NCc1ccccc1)[C@@H]1CCCN1C(=O)[C@H]1CCCN1C(=O)c1ccccc1Cl	none (no result: DAX1 inh-1)
COC(=O)[C@H](CC(C)C)N(Cc1cn(Cc2ccc(C)cc2)nn1)S(=O)(=O)c1ccc(F)cc1Br	none (no result: DAX1 inh-1)
CCN1Cc2c(/C=C/c3ccccc3)nc3ccc(OC)cc3c2N(c2cccc(Cl)c2)C1	hcDAF12 agonist 5.7
COc1ccc2c(c1)c(=O)oc1cc(O)ccc12	DAX1 inh-1 4.7
Cc1cc(OCCN2CCCC2)ccc1[N+](=O)[O-]	ssDAF-12 act 1.1
O=C(OCc1cn(Cc2c(F)cccc2F)nn1)N1CCOCC1	none (no result: DAX1 inh-1)
CN(c1ccc(NC(=O)Cc2c[nH]c3ccccc23)cc1)c1ccccn1	none (no result: DAX1 inh-1)
O=C(c1ccc2nc(Cc3cccc(Cl)c3)oc2c1)N1CCOCC1	DAX1 inh-2 3.9, hcDAF12 agonist 6.0
O=C(c1ccc2c(c1)OCO2)N1CCC(Oc2cccnc2)CC1	none (no result: DAX1 inh-1)
COc1ccc2ccccc2c1CN1CCN(c2ncc(Cc3ccccc3)cn2)CC1	none (no result: DAX1 inh-1)
CC(=O)N/C(=C\c1ccccc1)C(=O)OCC(=O)c1c(N)n(CC(C)C)c(=O)n(C)c1=O	DAX1 inh-1 4.4
C=CCn1c(C)cc(C(=O)COC(=O)c2ccc(N)c([N+](=O)[O-])c2)c1C	hgDAF12 agonist 12
CC(=O)c1c(C)[nH]c(C(=O)OCC(=O)Nc2ccc(C)cc2[N+](=O)[O-])c1C	none
COC(=O)c1ccc2nc(-c3cccc(Cl)c3)c(Cc3cccc(Cl)c3)n2c1	ssDAF-12 act 0.9 (no result: DAX1 inh-1)
O=C(Nc1ccccc1)n1ccc(-c2ccc(-n3ccnc3)cc2)n1	hgDAF12 agonist 12 (no result: DAX1 inh-1)
COCCNC(=S)N(C)[C@H]1C[C@H]2c3[nH]c4cccc(-c5ccccc5)c4c3CCN2C(=O)[C@H]1[C@H](C)O	none (no result: DAX1 inh-1)
CC(=C1C(=O)c2ccccc2C1=O)N1CCc2ccccc2C1	hcDAF12 agonist 5.7, SMARCA2 activ 7.9
Cn1c(CNc2ccc(F)cc2)nc2ccccc21	ssDAF-12 act 3.1, hgDAF12 agonist 13.2, hcDAF12 agonist 6.5
Cn1c(Cc2nc3ccccc3n2C)nc2ccccc21	none
COc1cc(C(=O)c2ccc3c(c2)OCO3)cc(OC)c1OC	none
CC(C)CSc1ncccc1-c1nc2ccccc2[nH]1	none (no result: DAX1 inh-1)
COc1cc(-n2c(=O)c3ccccc3n(CC(=O)c3ccc(Br)cc3)c2=O)cc(OC)c1OC	DAX1 inh-1 5.4
NC(N)=NS(=O)(=O)c1ccc(N/C=C\C(=O)c2ccncc2)cc1	DAX1 inh-1 6.9
C[C@@H]1CN([C@@H](C)CO)C(=O)CCCn2cc(nn2)CO[C@H]1CN(C)C(=O)Nc1ccc(C(F)(F)F)cc1	none (no result: DAX1 inh-1)
O=c1c(O)c(-c2ccc(O)c(O)c2)oc2cc(O)cc(O)c12	hgDAF12 agonist 11.8
O=C(CCCn1c(=O)oc2ccccc21)N1CCc2ccccc2C1	hcDAF12 agonist 7.9
Cc1cc2c(NC(=O)Nc3ccccc3)cccc2nn1	DAX1 inh-1 5.4
COC(=O)[C@H]1Cc2c([nH]c3ccccc23)[C@H](c2ccccc2)N1	hcDAF12 agonist 6.4
COC(=O)c1ccc(S(=O)(=O)N2CCC(NC(=O)CCC3CCCC3)CC2)cc1	none (no result: DAX1 inh-1)
Cc1ccc(C)c(OCC(=O)Nc2nonc2NC(=O)COc2cc(C)ccc2C)c1	DAX1 inh-1 5.3
Cc1cc(NC(=O)c2ccc(S(=O)(=O)N(C)C)cc2)no1	none
O=C(O)c1ccc(Nc2nc3c(s2)CCCC3)cc1	none
O=S1(=O)c2c(NCc3ccco3)cccc2Oc2ccccc2CN1Cc1cn(Cc2ccc(F)cc2)nn1	none (no result: DAX1 inh-1)
COc1cc2c(=O)n(CCC(=O)NCC3CCCO3)c(=O)n(CC(=O)c3ccc(Cl)cc3)c2cc1OC (stereo not given)	DAX1 inh-1 5.3
